This is a sample that favours compounds with a hit; in the whole collection about 7.9% have one here.
MCF10A rerep: A quantitative high throughput screen for small molecules that induce DNA re-replication in MCF 10a normal breast cells. 350,000 tested, 2.9% active. MCF 10A DNA re-replication, Hoechst nuclear intensity, 48 h. AID 624296, 2012. Potency, µM (highest dose often 46.1 µM), for inactives: at the highest dose activity, positive = re-replication, actives largely listed as activators; note: % of control where 0% means no effect; nearly all actives have a fitted effect of over 50% in size
KB-V1 cytotox: qHTS assay for MDR1-selective chemotherapeutics: Primary screen using the drug-selected MDR subline cells KB-V1; AID 1347076, 2019; 400,000 tested, 3.4% active; Potency, µM (highest dose often 46.1 µM), most hits filed as cytotoxic; KB-V1 MDR cells viability, CellTiter-Glo, 72 h; note: % is set by controls: 0 for no effect and ±100 for the full control effect; nearly all actives have a fitted effect of over 60% in size
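KB-V1 cells (P-gp-expressing MDR subline of KB-3-1) in phenol-red-free DMEM with 10% FBS were exposed to library compounds over a concentration series for 72 h at 37 degrees C. Viability read by CellTiter-Glo luminescence; concentration-effect curves fitted after normalization.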
HT1080 IDH1KD tx: qHTS for induction of synthetic lethality in tumor cells producing 2HG: qHTS for the HT-1080-IDH1KD cell line. HT-1080 IDH1 knockdown viability, ATP luminescence, 48 h. Potency, µM (titrated, usually from 46.1 µM), inactives show at the highest dose activity, negative = toxicity, usual class: cytotoxic. 360,000 tested, 2% active;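 note: 0% = DMSO wells and -100% = cell-free medium wells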
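After a 2 h attachment period, IDH1KD HT-1080 cells took pin-transferred compound for 48 h at 37 °C; ATP-based luminescence after 10 min room-temperature reagent incubation reported viability.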
SW480 rereplic: A quantitative high throughput screen for small molecules that induce DNA re-replication in SW480 colon adenocarcinoma cells. AID 624297, 2012. 340,000 tested, 1.8% active. Potency, µM (doses to about 46.1 µM), for the others: at the highest dose re-replication activation, actives largely listed as activators. SW480 DNA re-replication, Hoechst DNA content imaging, 48 h; note: % of control where 0% means no effect; nearly all actives have a fitted effect of over 55% in size
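250 cells/well; 23 nL cpd via pin tool; 48 hr, 37 C, 5% CO2; Hoechst 40 min; imager read of total nuclear intensity, ex 405/em 500-530 nm.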
KB-3-1 cytotox: qHTS assay for MDR1-selective chemotherapeutics: Primary screen using the parental adenocarcinoma cell KB-3-1; KB-3-1 viability, CellTiter-Glo ATP luminescence, 72 h; Potency, µM (doses to about 46.1 µM), hits mostly cytotoxic; 400,000 tested, 1.4% active; note: % is set by controls: 0 for no effect and ±100 for the full control effect; nearly all actives have a fitted effect of over 60% in size
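KB-3-1 parental drug-naive adenocarcinoma cells in DMEM/10% FBS, incubated 72 h at 37 C with pin-transferred compounds across a concentration series. Viability by CellTiter-Glo luminescence; concentration-response curves fitted after normalization.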
HT1080-NT tox: qHTS for induction of synthetic lethality in tumor cells producing 2HG: qHTS for the HT-1080-NT fibrosarcoma cell line. HT-1080-NT fibrosarcoma viability, CellTiter-Glo ATP luminescence, 48 h. Potency, µM (highest dose often 46.1 µM), for inactives: at the top dose activity, negative = less viability, actives largely listed as cytotoxic. 360,000 tested, 1.6% active;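 note: NT is the 2HG producing partner of a matched IDH1 knockdown line; 0% = DMSO-treated cells and -100% = media-only wells without cells; nearly all actives have a fitted effect of over 55% in size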
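Toxicity toward the 2HG-producing NT line was scored as %Activity, normalised to DMSO and no-cell wells, from CellTiter-Glo luminescence after 48 hours' treatment.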
Active calls of the source: *; i = inactive; ? = inconclusive; . = no result shown; [ ] = remark or other dose. Calls come from the whole dose curve; as a rule, active = well fitted curve in the direction sought with a large enough effect; inconclusive = small, poorly fitted or top-dose-only effect, or another doubt; inactive = no such curve, though single readings can be large; an effect the other way counts as inactive or inconclusive. Potency is the fitted concentration of half-maximal effect.

SMILES | MCF10A rerep | KB-V1 cytotox | HT1080 IDH1KD tx | SW480 rereplic | KB-3-1 cytotox | HT1080-NT tox
Cn1c(=O)oc2cc(S(=O)(=O)N3CCC(C(=O)N4CCN(c5cccc(Cl)c5)CC4)CC3)ccc21 | . | i | . | . | i | .
CCCCC[C@@H](C)N1C[C@H](COCc2ccccc2)Oc2cc(N3CC[C@H](N(C)C)C3)ccc2S1(=O)=O | . | ? | 15µM* | . | ? | 21µM*
Cc1cc(N2CCCCC2)nc2ccc(NC(=O)CCC(=O)N3CCN(c4cccc(Cl)c4)CC3)cc12 | . | i | . | . | ? | .
Cn1c(=O)c2c(ncn2CC2OCCO2)n(C)c1=O | 1% | i | . | 19% | i | .
COc1ccc(NC(=O)CSc2nc3c(oc4ccccc43)c(=O)n2-c2ccccc2)cc1OC | . | i | . | . | i | .
CCCCN(CCCC)C(=O)CSc1nnc(-c2cc(OC)c(OC)c(OC)c2)o1 | -4% | 13µM* | -12% | 0% | ? | 8%
COc1ccc(NC(=O)N2CCCC(CCC(=O)N(C)CCc3ccccn3)C2)cc1 (stereo not given) | -17% | ? | -6% | -3% | i | 4%
COC(=O)c1ccccc1S(=O)(=O)N1CCC(C(=O)OC(C)C(=O)Nc2ccccc2OC)CC1 (stereo not given) | 4% | i | 12% | 1% | i | -2%
Cc1oc(-c2ccc(Cl)cc2)nc1CN1CCC(C(=O)NCCCN2CCOCC2)CC1 | 0% | i | ? | ? | i | 22µM*
CCCOc1ccc(F)cc1-c1cc(C(=O)Nc2ccc(C(C)C)cc2)[nH]n1 | . | i | 23µM* | . | ? | ?
Cc1cc(Cl)ccc1OCC(=O)Nc1ccccc1CO | 32% | ? | -10% | 1%[9.22 µM] | i | -3%
COc1cc(NC(=O)c2cccc(C)c2)ccc1NC(=O)c1cc2ccccc2o1 | 2.6µM* | i | -14% | 15% | i | -5%
CC1(c2ccccc2)CC(C)(C)n2c(O)c(C3=NC(=S)NC3=O)c3cccc1c32 (stereo not given) | 8% | 12µM* | -1% | 16% | ? | 1%
CC1(C)CC(=O)C(N=Nc2c(Cl)cc(Cl)cc2Cl)=C(O)C1 | 1% | i | 0% | 2% | i | -4%
COc1ccc(N2CCN(C(=O)CNC(=O)Cc3ccc(Cl)cc3)CC2)cc1 | ? | 10µM* | 21µM* | ? | 15µM* | ?
Cc1ccc(NC(=O)CS(=O)CC(=O)N(c2ccccc2F)C(C)C(=O)NC2CCCC2)cc1 (stereo not given) | -1% | i | 10% | -13% | i | 8%
CC1Cc2ccccc2N1C(=O)COc1cccc(-n2cnnn2)c1 (stereo not given) | 14% | i | -3% | 2% | i | -14%
Nc1nc(=S)c2ncn([C@@H]3O[C@H](CO)[C@@H](O)[C@H]3O)c2[nH]1 | ? | 0.92µM* | 0.92µM* | 10% | ? | 1.5µM*
O=C(Cc1ccc(F)cc1)N/N=C/c1ccc(-c2ccc(Cl)c(C(=O)O)c2)o1 | ? | i | -6% | -6% | i | 1%
Cc1nn(Cc2ccccc2Cl)c(C)c1NC(=O)c1noc2c1CCCCC2 | ? | i | 10µM* | 6% | ? | -7%
O=C(COC(=O)c1ccc([N+](=O)[O-])o1)NCc1ccc(F)cc1 | 7% | i | -2% | 11% | i | -7%
Brc1ccc(-c2ccc(/C=N/Nc3nncc(-c4ccccc4)n3)o2)cc1 | 9% | i | 14% | -1% | ? | 4%
CCOc1ccc(NC(=NCc2ccc3c(c2)OCO3)SC2CC(=O)N(c3ccccc3)C2=O)cc1 (stereo not given) | ? | i | -30% | 1% | i | -25%
Cc1ccc(Cl)cc1NC(=O)C1CCCN1S(=O)(=O)c1ccc(-c2ccc(=O)[nH]n2)s1 (stereo not given) | ? | i | ? | 4µM* | ? | -22%
COc1ccc(CN(CCCN2CCOCC2)S(=O)(=O)N(C)C)cc1OC | 12% | i | 2% | -2% | i | -2%
SMILES | MCF10A rerep | KB-V1 cytotox | HT1080 IDH1KD tx | SW480 rereplic | KB-3-1 cytotox | HT1080-NT tox
COc1cc(/C=N/NC(=S)Nc2cccc(Cl)c2C)ccc1OCC(=O)N1CC(C)OC(C)C1 (stereo not given) | 2% | 4.6µM* | -16% | 3% | i | -1%
Cc1cccn2c(=O)c3cc(C(=O)O)n(C)c3nc12 | 11% | i | -13% | 18% | i | -10%
O=C(Nc1cnn(Cc2ccc(F)cc2)c1)C(c1ccccc1)c1ccccc1 | 0% | 5.2µM* | ? | -104% | ? | ?
NC1=NC(=Nc2ccccc2)c2ccccc21 | ? | i | ? | -1%[9.22 µM] | i | ?
Clc1cccc(N2CCN(c3ncnc4c3nc3n4CCCCC3)CC2)c1 | . | 15µM* | . | . | 13µM* | .
Cc1ccc(CCNC(=O)c2c[nH]c3ccc(S(=O)(=O)Nc4cccc(C(F)(F)F)c4)cc3c2=O)cc1 | . | i | . | . | 13µM* | .
Cc1ccc(C(=O)NCc2ccc(Cl)cc2)cc1S(=O)(=O)N1CCCCC1 | 1% | 18µM* | -4% | 3% | ? | -4%
CCNc1ccc(S(=O)(=O)N(C)C)cc1NCC(=O)Nc1ccccc1F | 0% | i | 4% | -11% | i | 8%
Cc1ccc(-c2nnc(N3CCC(C)CC3)c3ccccc23)cc1 | ? | ? | -20% | ? | i | -16%
CSCCC(NC(=O)c1ccc(Cl)cc1Cl)C(=O)N1CC(C)OC(C)C1 (stereo not given) | 5% | ? | -5% | 6% | i | 1%
CCOc1ccc2[nH]c(=O)c(CN(CCc3ccccc3)C(=O)N3CCOCC3)cc2c1 | 0% | 15µM* | -1% | -6% | i | 8%
Cc1cccc(/C=N/Nc2ccc3ccccc3n2)c1 | 21µM* | i | -3% | -2% | i | -6%
CN1CCC(N(C)C(=O)c2ccccc2Nc2ccc(SC(F)F)cc2)CC1 | 8.2µM* | i | 3% | -5% | i | 2%
CN1C(=S)SC(/[N+]([O-])=C\c2ccccc2)C1(C)C (stereo not given) | -6% | i | 8% | -8% | i | 7%
CCCOC(=O)c1cccc(NC(=O)COc2ccc([N+](=O)[O-])cc2)c1 | 12% | ? | ? | -2% | i | -11%
Cc1nc(SCCc2ccccc2)[nH]c(=O)c1C | -5% | 3.3µM* | -1% | ? | 3.3µM* | -1%

High-throughput results deposited in PubChem by National Center for Advancing Translational Sciences (NCATS).
